One sequence from publication PMC7862700, “An all-to-all approach to the identification of sequence-specific readers for epigenetic DNA modifications on cytosine” can be followed below.

Holding throughout (assay): DAPPL (digital affinity profiling via proximity ligation, sequencing); 10 mM Tris-HCl pH 7.5, 50 mM NaCl, 1 mM DTT, 4% glycerol, room temperature, 30 min; GST-TFs on glutathione beads, 16-mer random dsDNA library, 0.1% formaldehyde crosslink after washing; high values mean tight binding
The target of one experiment is T1, FLI1 (Homo sapiens, UniProt Q01543 1-452).
T1 sequence: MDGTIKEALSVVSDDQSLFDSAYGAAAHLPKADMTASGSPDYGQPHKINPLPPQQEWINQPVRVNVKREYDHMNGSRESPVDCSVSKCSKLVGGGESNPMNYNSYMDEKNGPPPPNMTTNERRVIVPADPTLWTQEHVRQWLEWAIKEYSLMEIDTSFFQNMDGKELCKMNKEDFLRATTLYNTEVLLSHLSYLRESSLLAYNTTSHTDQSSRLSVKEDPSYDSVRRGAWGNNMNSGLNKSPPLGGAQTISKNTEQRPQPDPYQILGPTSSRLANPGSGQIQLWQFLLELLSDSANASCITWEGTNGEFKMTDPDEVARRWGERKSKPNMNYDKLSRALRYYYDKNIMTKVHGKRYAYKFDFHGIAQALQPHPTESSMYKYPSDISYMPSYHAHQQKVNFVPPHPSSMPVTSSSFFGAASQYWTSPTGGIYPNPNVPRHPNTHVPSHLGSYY
Conditions: protein: recombinant; tags: N-terminal GST; dsDNA, one strand shown. In a few lines: (§1)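 Human transcription factors were made in yeast as GST fusions, captured on glutathione beads and barcoded with DNA. With a tag-only sample included, the pool was incubated with 200 nmole of a random double-stranded 16-mer DNA library in Tris/NaCl/DTT/glycerol buffer at room temperature for 30 min, then crosslinked with 0.1% formaldehyde after washing, ligated by proximity, amplified and sequenced. For binding signal, each hexamer's read frequency for a factor is divided by its frequency for the tag-only sample.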

In the next experiment the target is T2, ELK1 (Homo sapiens, UniProt P19419 1-428).
T2 sequence: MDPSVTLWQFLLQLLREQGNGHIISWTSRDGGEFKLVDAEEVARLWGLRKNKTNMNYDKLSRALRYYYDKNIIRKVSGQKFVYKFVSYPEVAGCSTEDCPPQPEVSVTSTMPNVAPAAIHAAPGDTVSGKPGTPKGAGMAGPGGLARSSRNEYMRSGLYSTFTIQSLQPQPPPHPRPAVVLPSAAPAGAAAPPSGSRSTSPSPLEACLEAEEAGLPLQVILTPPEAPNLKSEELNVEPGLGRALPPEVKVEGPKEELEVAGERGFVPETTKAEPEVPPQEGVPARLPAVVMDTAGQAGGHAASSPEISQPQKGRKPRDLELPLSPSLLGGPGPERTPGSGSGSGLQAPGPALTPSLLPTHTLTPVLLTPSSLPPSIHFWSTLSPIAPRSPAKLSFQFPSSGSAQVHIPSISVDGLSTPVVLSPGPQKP
Conditions: protein: recombinant; tags: N-terminal GST; dsDNA, one strand shown. In a few lines: as §1

The next experiment concerns the target T3, GABPA (Homo sapiens, UniProt Q06546 1-454).
T3 sequence: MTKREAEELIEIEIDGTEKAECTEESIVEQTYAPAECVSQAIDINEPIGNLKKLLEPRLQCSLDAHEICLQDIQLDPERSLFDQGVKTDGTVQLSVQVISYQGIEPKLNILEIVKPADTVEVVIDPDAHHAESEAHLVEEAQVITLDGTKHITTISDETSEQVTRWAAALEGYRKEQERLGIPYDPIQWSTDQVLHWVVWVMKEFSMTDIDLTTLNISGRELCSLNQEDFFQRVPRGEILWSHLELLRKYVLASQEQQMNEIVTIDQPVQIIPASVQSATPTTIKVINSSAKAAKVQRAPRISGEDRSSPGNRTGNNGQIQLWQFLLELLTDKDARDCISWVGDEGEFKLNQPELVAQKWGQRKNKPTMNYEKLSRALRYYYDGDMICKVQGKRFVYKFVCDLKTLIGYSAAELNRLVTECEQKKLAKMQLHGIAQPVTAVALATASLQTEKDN
The conditions noted are these: protein: recombinant; tags: N-terminal GST; dsDNA, one strand shown. An outline of the steps:
as §1

The target in a further experiment is T4, ERG (Homo sapiens, UniProt P11308 1-479).
T4 sequence: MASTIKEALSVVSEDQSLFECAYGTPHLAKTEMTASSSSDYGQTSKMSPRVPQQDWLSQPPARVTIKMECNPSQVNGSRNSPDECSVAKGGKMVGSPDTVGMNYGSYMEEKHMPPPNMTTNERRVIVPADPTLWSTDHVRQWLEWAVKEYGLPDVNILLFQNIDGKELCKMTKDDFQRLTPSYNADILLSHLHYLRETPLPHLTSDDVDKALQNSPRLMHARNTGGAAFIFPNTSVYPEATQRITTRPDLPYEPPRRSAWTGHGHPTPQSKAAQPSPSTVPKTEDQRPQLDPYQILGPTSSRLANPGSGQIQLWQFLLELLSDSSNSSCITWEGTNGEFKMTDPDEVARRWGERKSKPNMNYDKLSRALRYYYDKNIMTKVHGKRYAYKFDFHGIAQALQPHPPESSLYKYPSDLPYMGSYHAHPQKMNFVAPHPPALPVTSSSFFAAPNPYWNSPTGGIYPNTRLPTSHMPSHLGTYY
The conditions noted are these: protein: recombinant; tags: N-terminal GST; dsDNA, one strand shown. An outline of the steps: as §1

The target of a further experiment is ELF1 (Homo sapiens, UniProt P32519 1-619). The conditions noted are these: protein: recombinant; tags: N-terminal GST; dsDNA, one strand shown. In a few lines: as §1
For the next experiment, the target named is T5, EHF (Homo sapiens, UniProt Q9NZC4 1-300).
T5 sequence: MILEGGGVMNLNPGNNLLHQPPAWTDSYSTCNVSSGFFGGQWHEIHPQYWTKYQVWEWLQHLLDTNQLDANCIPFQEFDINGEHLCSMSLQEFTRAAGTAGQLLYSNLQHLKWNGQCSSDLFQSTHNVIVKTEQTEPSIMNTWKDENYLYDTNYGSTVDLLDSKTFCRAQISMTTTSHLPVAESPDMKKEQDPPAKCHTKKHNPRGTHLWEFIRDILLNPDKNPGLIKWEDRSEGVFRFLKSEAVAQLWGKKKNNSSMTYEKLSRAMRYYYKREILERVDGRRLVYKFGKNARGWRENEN
The conditions noted are these: protein: recombinant; tags: N-terminal GST; dsDNA, one strand shown. An outline of the steps:
as §1

In the next experiment the target is SPI1 (Homo sapiens, UniProt P17947 1-270). Conditions: protein: recombinant; tags: N-terminal GST; dsDNA, one strand shown. In a few lines: as §1
For another experiment, the target named is SPIB (Homo sapiens, UniProt Q01892 1-262). The conditions noted are these: protein: recombinant; tags: N-terminal GST; dsDNA, one strand shown. An outline of the steps: as §1
The target of the next experiment is T6, ELK3 (Homo sapiens, UniProt P41970 1-407).
T6 sequence: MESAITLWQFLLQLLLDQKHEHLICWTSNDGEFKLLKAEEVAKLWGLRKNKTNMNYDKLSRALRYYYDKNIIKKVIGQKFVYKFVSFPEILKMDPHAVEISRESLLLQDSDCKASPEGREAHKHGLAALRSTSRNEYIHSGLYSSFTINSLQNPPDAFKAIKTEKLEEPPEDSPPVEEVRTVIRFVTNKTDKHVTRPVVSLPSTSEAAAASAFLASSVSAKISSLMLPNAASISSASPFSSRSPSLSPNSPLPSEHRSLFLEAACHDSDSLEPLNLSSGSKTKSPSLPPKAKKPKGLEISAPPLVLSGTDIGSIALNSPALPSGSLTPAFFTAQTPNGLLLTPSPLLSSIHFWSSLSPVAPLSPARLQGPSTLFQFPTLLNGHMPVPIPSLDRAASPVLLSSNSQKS
Conditions: protein: recombinant; tags: N-terminal GST; dsDNA, one strand shown. An outline of the steps:
as §1

The target in a further experiment is T7, FEV (Homo sapiens, UniProt Q99581 1-238).
T7 sequence: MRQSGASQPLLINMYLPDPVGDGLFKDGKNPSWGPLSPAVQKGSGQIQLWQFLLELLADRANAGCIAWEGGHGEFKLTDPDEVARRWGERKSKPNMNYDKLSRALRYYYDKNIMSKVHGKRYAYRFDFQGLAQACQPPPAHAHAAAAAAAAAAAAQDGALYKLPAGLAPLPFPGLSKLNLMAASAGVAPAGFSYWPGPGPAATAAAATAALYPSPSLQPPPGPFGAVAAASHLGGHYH
Conditions: protein: recombinant; tags: N-terminal GST; dsDNA, one strand shown. In a few lines: as §1

The target in a further experiment is ETV5 (Homo sapiens, UniProt P41161 1-510). The conditions noted are these: protein: recombinant; tags: N-terminal GST; dsDNA, one strand shown. In a few lines: as §1
A further experiment has as its target HSF1 (Homo sapiens, UniProt Q00613 1-529). Conditions: protein: recombinant; tags: N-terminal GST; chain copies: 3; dsDNA, one strand shown. In a few lines:
as §1

The next experiment concerns the target T8, SPIC (Homo sapiens, UniProt Q8N5J4 1-248).
T8 sequence: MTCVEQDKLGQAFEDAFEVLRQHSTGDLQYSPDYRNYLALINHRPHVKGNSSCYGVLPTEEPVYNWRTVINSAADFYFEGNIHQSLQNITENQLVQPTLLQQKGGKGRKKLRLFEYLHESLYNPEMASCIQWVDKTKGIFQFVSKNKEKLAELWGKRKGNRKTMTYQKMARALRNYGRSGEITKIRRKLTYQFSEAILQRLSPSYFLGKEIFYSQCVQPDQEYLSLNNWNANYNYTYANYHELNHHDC
Conditions: protein: recombinant; tags: N-terminal GST; dsDNA, one strand shown. An outline of the steps:
as §1

In a further experiment the target is ELF4 (Homo sapiens, UniProt Q99607 1-663). Conditions: protein: recombinant; tags: N-terminal GST; dsDNA, one strand shown. In a few lines: as §1
A further experiment concerns the target T9, ELK4 (Homo sapiens, UniProt P28324-2 1-405).
T9 sequence: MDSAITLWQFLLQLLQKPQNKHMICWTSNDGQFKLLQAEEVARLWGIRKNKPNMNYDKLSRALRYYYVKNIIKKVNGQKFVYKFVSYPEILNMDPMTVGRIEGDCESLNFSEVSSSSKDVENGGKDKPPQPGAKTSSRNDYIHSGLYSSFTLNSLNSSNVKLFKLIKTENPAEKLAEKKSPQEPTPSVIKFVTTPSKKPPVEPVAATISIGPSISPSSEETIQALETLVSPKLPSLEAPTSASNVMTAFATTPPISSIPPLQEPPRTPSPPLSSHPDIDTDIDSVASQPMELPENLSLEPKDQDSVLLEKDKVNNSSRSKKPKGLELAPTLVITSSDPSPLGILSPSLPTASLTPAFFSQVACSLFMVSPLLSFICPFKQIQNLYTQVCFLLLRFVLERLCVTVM
Conditions: protein: recombinant; tags: N-terminal GST; dsDNA, one strand shown. In a few lines:
as §1

For another experiment, the target named is T10, ETV2 (Homo sapiens, UniProt O00321 1-342).
T10 sequence: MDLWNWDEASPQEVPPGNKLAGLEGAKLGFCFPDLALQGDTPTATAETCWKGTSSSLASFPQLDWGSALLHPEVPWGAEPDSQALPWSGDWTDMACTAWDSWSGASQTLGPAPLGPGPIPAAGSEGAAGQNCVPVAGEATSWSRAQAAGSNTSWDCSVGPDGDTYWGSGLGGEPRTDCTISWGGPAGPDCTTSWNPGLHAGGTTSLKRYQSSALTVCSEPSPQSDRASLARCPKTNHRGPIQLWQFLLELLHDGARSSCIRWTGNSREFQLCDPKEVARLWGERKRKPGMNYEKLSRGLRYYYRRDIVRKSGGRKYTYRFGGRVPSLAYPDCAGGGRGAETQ
Conditions: protein: recombinant; tags: N-terminal GST; dsDNA, one strand shown. An outline of the steps:
as §1

The next experiment deals with T11, ELF3 (Homo sapiens, UniProt P78545 1-371).
T11 sequence: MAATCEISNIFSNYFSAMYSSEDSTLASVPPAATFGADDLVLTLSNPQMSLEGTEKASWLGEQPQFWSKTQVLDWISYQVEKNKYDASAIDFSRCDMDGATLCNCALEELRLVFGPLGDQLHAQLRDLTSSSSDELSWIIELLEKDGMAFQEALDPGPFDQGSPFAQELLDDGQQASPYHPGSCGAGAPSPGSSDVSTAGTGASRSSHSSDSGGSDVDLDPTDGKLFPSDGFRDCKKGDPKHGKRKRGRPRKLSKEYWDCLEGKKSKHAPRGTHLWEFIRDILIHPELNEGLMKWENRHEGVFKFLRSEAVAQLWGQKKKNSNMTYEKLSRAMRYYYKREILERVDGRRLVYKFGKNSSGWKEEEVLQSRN
The conditions noted are these: protein: recombinant; tags: N-terminal GST; dsDNA, one strand shown. An outline of the steps:
as §1

Another experiment concerns the target ETV1 (Homo sapiens, UniProt P50549 1-477). Conditions: protein: recombinant; tags: N-terminal GST; dsDNA, one strand shown. In a few lines:
as §1

ELF1, sequence (P32519 whole entry): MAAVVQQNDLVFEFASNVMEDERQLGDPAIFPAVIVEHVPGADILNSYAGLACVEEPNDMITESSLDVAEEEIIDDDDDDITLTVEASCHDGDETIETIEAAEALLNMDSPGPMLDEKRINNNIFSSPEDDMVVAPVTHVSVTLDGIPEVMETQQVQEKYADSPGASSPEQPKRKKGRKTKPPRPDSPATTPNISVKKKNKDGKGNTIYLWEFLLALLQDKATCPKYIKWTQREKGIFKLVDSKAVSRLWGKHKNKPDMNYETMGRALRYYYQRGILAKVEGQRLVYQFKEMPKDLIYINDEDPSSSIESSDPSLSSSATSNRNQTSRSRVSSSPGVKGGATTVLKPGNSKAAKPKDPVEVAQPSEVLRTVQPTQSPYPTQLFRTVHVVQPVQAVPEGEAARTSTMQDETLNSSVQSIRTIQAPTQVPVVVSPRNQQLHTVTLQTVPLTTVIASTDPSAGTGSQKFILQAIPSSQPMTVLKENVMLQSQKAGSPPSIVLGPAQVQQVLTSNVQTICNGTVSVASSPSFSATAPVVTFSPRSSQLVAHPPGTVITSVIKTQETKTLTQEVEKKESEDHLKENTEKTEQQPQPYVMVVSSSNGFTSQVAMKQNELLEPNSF
HSF1, sequence (Q00613 whole entry): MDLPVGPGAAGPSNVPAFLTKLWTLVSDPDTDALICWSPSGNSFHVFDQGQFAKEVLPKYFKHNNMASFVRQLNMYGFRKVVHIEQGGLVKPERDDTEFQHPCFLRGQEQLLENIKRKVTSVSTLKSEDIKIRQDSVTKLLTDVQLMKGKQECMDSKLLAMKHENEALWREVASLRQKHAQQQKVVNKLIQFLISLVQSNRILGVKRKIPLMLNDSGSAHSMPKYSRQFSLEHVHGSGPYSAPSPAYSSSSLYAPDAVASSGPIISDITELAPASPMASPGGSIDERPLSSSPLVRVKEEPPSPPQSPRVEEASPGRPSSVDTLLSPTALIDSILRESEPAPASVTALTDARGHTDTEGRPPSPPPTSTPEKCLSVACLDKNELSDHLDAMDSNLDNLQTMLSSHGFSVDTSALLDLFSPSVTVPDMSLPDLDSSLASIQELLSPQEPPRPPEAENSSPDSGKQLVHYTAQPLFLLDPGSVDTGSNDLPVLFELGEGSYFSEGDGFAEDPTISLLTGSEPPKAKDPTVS
SPIB, sequence (Q01892 whole entry): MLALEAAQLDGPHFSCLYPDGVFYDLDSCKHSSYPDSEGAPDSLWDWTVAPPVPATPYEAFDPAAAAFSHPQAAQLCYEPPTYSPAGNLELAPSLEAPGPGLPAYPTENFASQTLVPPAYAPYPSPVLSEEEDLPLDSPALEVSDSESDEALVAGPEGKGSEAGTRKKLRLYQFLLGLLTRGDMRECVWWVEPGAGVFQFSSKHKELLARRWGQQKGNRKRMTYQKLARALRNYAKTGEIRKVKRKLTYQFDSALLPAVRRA
ETV1, sequence (P50549 whole entry): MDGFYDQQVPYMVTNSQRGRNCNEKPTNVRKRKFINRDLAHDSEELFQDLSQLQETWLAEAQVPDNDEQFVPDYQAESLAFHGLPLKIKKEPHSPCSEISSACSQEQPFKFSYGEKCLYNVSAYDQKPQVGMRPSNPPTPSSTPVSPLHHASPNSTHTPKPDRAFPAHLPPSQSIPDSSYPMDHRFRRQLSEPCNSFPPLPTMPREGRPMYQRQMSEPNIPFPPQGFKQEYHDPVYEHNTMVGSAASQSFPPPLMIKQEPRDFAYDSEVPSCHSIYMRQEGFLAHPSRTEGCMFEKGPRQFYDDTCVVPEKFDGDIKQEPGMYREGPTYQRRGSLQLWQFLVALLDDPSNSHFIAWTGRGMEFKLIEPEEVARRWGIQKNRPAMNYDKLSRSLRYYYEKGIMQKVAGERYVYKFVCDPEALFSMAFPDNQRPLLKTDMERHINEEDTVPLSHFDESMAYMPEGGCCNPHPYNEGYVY
ETV5, sequence (P41161 whole entry): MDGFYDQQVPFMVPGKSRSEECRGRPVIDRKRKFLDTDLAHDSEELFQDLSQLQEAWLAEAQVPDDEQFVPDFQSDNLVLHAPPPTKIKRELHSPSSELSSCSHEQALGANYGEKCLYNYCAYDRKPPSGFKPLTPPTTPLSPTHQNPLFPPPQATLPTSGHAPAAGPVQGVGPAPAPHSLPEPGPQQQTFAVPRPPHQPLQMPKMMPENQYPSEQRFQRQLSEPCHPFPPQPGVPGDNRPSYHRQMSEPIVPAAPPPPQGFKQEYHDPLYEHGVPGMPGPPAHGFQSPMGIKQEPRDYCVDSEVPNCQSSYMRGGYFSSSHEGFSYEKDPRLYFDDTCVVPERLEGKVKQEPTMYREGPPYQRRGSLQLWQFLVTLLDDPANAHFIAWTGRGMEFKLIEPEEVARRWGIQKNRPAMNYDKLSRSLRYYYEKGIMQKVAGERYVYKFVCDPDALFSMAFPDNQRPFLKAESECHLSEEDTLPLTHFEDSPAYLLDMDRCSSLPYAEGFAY
ELF4, sequence (Q99607 whole entry): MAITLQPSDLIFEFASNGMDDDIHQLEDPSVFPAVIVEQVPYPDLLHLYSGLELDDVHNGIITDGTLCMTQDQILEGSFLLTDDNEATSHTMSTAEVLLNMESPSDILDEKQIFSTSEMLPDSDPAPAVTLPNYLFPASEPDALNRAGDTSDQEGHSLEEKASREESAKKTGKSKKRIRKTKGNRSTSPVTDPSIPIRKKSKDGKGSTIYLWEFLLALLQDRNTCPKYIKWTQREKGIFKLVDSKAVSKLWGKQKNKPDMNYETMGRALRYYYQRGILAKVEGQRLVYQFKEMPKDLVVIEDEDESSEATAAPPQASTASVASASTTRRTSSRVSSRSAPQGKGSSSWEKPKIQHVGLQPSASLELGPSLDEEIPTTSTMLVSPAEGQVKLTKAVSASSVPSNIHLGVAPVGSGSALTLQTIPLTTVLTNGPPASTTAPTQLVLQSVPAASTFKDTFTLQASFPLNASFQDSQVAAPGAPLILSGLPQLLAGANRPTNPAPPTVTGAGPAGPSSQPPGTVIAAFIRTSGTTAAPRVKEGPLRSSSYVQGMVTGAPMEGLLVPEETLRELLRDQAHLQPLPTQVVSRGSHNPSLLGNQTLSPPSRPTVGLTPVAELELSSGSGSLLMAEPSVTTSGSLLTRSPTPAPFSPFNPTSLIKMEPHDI

Consider TGACAT, for which the binding signal is 1.27 fold enrichment (6-mer frequency, TF over GST control) in the experiment with FLI1; 1.27 fold enrichment (6-mer frequency, TF over GST control) with ELK1; 1.31 fold enrichment (6-mer frequency, TF over GST control) with GABPA; 1.19 fold enrichment (6-mer frequency, TF over GST control) with ERG; 1.28 fold enrichment (6-mer frequency, TF over GST control) in the experiment with ELF1; 1.36 fold enrichment (6-mer frequency, TF over GST control) with EHF. For the same sequence, the binding signal with SPI1 is 1.21 fold enrichment (6-mer frequency, TF over GST control); with SPIB it was 1.19 fold enrichment (6-mer frequency, TF over GST control); in the experiment with ELK3, 1.15 fold enrichment (6-mer frequency, TF over GST control); in the experiment with FEV it was 1.23 fold enrichment (6-mer frequency, TF over GST control); with ETV5, 1.26 fold enrichment (6-mer frequency, TF over GST control); with HSF1 it was 1.01 fold enrichment (6-mer frequency, TF over GST control). For the same sequence, the binding signal in the experiment with SPIC was 1.07 fold enrichment (6-mer frequency, TF over GST control); in the experiment with ELF4 it was 1.24 fold enrichment (6-mer frequency, TF over GST control); in the experiment with ELK4, 1.3 fold enrichment (6-mer frequency, TF over GST control); with ETV2, 1.18 fold enrichment (6-mer frequency, TF over GST control); in the experiment with ELF3, 1.25 fold enrichment (6-mer frequency, TF over GST control); with ETV1 it was 1.23 fold enrichment (6-mer frequency, TF over GST control).
